Among the data in PubChem BioAssay (NCI) are growth values, retold here.

Test systems include SR leukemia; RPMI-8226 leukemia; OVCAR-8 ovarian; OVCAR-5 ovarian; OVCAR-4 ovarian; SK-OV-3 ovarian; IGROV1 ovarian; OVCAR-3 ovarian; HS 578T breast; NCI/ADR-RES ovarian; T-47D breast; BT-549 breast; MDA-MB-435 melanoma; SW-620 colon; HCT-116 colon; KM12 colon; MCF7 breast; HCC-2998 colon.
Common to all, as to assay: NCI-60 one-dose screen, 48 h (100 = growth as untreated, 0 = no growth, -100 = all killed)
Common to all, as to conditions: 10 µM

The panel holds about 83,000 compounds, 20% with a hit somewhere; the sample as a whole holds those more often.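 48-hour exposure, single concentration, 96-well plates; percent growth endpoint where 0 means no net growth. Active: below 10.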 A number with no mark means an inactive call. Activity calls are given as the source filed them.

Regarding `CC1(C)CC(=O)c2c(nc3ccc(Cl)cc3c2-c2ccccc2)C1`, the growth was 69.5% in the experiment on SR leukemia; 27.5% with RPMI-8226 leukemia; 94.6% in the experiment with OVCAR-8 ovarian; 89.9% with OVCAR-5 ovarian; 98.8% in the experiment on OVCAR-4 ovarian; 94.3% in the experiment on SK-OV-3 ovarian. Also, the growth in the experiment with IGROV1 ovarian was 75.5%; with OVCAR-3 ovarian it was 108%; with HS 578T breast it was 158%; in the experiment with NCI/ADR-RES ovarian, 81.9%; in the experiment with T-47D breast it was 85.7%; in the experiment with BT-549 breast it was 85.8%. Moreover, the growth in the experiment on MDA-MB-435 melanoma was 84.5%; with SW-620 colon, 159%; with HCT-116 colon it was 91%; in the experiment on KM12 colon, 94%.

Regarding `CCN1CCN(c2ccc(Nc3ncnc4c3nnn4CCc3cc(OC)cc(OC)c3)cc2)CC1`, the growth with SR leukemia was 89.2%; in the experiment with RPMI-8226 leukemia it was 91.1%; with OVCAR-8 ovarian it was 87.5%; in the experiment with OVCAR-5 ovarian, 86.7%; in the experiment on OVCAR-4 ovarian it was 86.7%; with SK-OV-3 ovarian, 101%. Further, the growth with IGROV1 ovarian was 111%; in the experiment with OVCAR-3 ovarian, 99.2%; in the experiment on HS 578T breast, 88.2%; with NCI/ADR-RES ovarian, 92.3%; with T-47D breast, 73.3%; in the experiment with MDA-MB-435 melanoma it was 95.4%. Further, the growth in the experiment on SW-620 colon is 102%; in the experiment on MCF7 breast, 85.8%; in the experiment on HCT-116 colon it was 77.9%; in the experiment on HCC-2998 colon, 109%; in the experiment with KM12 colon it was 99.1%.

`COCc1cc2c(cc1Br)OCO2`: the growth with SR leukemia was 106%; in the experiment on RPMI-8226 leukemia, 95.1%; in the experiment on OVCAR-8 ovarian, 98.8%; in the experiment on OVCAR-5 ovarian it was 92.5%; in the experiment on OVCAR-4 ovarian it was 111%; in the experiment on SK-OV-3 ovarian, 95.3%. Also, the growth with OVCAR-3 ovarian is 111%; in the experiment with HS 578T breast, 101%; in the experiment with NCI/ADR-RES ovarian it was 88.7%; in the experiment on T-47D breast it was 98.4%; in the experiment with BT-549 breast, 105%; with MDA-MB-435 melanoma it was 108%. For the same compound, the growth was 103% with SW-620 colon; 96.4% in the experiment with MCF7 breast; 98.6% in the experiment with HCT-116 colon; 95.9% with HCC-2998 colon; 104% in the experiment on KM12 colon.

In the case of `C#CCNCCN1C(=O)c2ccc3c4c(ccc(c24)C1=O)C(=O)N(CCNCC#C)C3=O`, the growth was 13.9% in the experiment on SR leukemia; 45.3% in the experiment on RPMI-8226 leukemia; 32% in the experiment on OVCAR-8 ovarian; 68.2% in the experiment on OVCAR-5 ovarian; -34.7% (active) in the experiment on OVCAR-4 ovarian; 70.3% in the experiment on SK-OV-3 ovarian. For the same compound, the growth is 36.9% in the experiment on IGROV1 ovarian; 5.29% (active) in the experiment with OVCAR-3 ovarian; 64% in the experiment on HS 578T breast; 45.1% in the experiment on NCI/ADR-RES ovarian; 54.8% with T-47D breast; -35.8% (active) in the experiment with MDA-MB-435 melanoma. The growth is 26.9% in the experiment on SW-620 colon; 14.9% with MCF7 breast; -10.7% (active) with HCT-116 colon; 13.2% in the experiment on HCC-2998 colon; 30.9% in the experiment with KM12 colon.

For the compound `CCCCCCCCCCCC(c1ccccc1)N(C)C` (configuration not stated), the growth with SR leukemia is 77%; with RPMI-8226 leukemia, 83.5%; in the experiment on OVCAR-8 ovarian, 97.7%; in the experiment on OVCAR-5 ovarian, 99.2%; with OVCAR-4 ovarian it was 84.7%; in the experiment with SK-OV-3 ovarian, 108%. For the same compound, the growth in the experiment on IGROV1 ovarian is 96.1%; in the experiment on OVCAR-3 ovarian, 106%; with HS 578T breast, 93.3%; in the experiment with NCI/ADR-RES ovarian, 96.1%; with T-47D breast, 99.7%; in the experiment with BT-549 breast, 101%. Moreover, the growth with MDA-MB-435 melanoma was 102%; with SW-620 colon it was 95.4%; with HCT-116 colon, 94.4%; in the experiment on KM12 colon, 104%.

For the compound `COc1ccc(-c2n/c(=C\c3c(O)[nH]c4ccccc34)cc3c2=Nc2ccccc2-3)cc1`, the growth with SR leukemia was 6.48% (active); with RPMI-8226 leukemia, 24.7%; in the experiment with OVCAR-8 ovarian, 20.1%; in the experiment with OVCAR-5 ovarian, 89.1%; in the experiment with OVCAR-4 ovarian it was 5.98% (active); in the experiment on SK-OV-3 ovarian it was 93.5%. Besides, the growth in the experiment on IGROV1 ovarian was 85.6%; with HS 578T breast, 80.7%; in the experiment with NCI/ADR-RES ovarian, 5.95% (active); with T-47D breast it was 84.8%; with BT-549 breast it was 78.4%; in the experiment on MDA-MB-435 melanoma, 4.87% (active). The growth is -6.59% (active) in the experiment on SW-620 colon; -22% (active) in the experiment with MCF7 breast; -87.3% (active) in the experiment with HCT-116 colon; 17.8% in the experiment on HCC-2998 colon; 5.41% (active) with KM12 colon.

On to `O=[N+]([O-])c1ccc2c(c1)Cc1cc(I)ccc1-2`, for which the growth in the experiment with SR leukemia is 92.4%; in the experiment with RPMI-8226 leukemia it was 98.4%; with OVCAR-8 ovarian, 118%; with OVCAR-5 ovarian, 97%; in the experiment on OVCAR-4 ovarian, 117%; with SK-OV-3 ovarian, 123%. The growth is 104% in the experiment on IGROV1 ovarian; 110% in the experiment with OVCAR-3 ovarian; 101% in the experiment on HS 578T breast; 104% in the experiment with NCI/ADR-RES ovarian; 105% in the experiment with T-47D breast; 94.2% with BT-549 breast. Also, the growth is 98.1% in the experiment with MDA-MB-435 melanoma; 85% with MCF7 breast; 96.2% with HCT-116 colon; 103% in the experiment with HCC-2998 colon; 105% in the experiment on KM12 colon.
